GAA spleen mod = qHTS Assay for Inhibitors and Activators of Human alpha-Glucosidase From Spleen Homogenate; Lysosomal alpha-glucosidase (Homo sapiens), P10253; human spleen homogenate, 4-MU-alpha-glucoside fluorescence; Potency, µM (doses to about 79.9 µM), hits mostly inhibitors; 240,000 compounds, 0.006% hits; AID 2112, 2009
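AC50 values come from Hill-equation fits of concentration-response data, normalized to no-enzyme and full-activity controls. Enzyme source: 1 ug human spleen homogenate; 1 mM fluorogenic 4-MU glucoside, pH 5.0 citrate buffer, 37 C, 40 min.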
N370S GC mod = qHTS Assay for Inhibitors and Activators of N370S glucocerebrosidase as a Potential Chaperone Treatment of Gaucher Disease. Lysosomal acid glucosylceramidase (Homo sapiens), P04062. N370S GC spleen homogenate, 4MU-glucoside fluorescence. Potency, µM (series often up to 59.4 µM), most hits filed as inhibitors. 330,000 compounds, 0.092% hits. AID 2101, 2009
GAA inhib = qHTS Assay for Inhibitors of Human alpha-Glucosidase as a Potential Chaperone Treatment of Pompe Disease; AID 1466, 2008; Lysosomal alpha-glucosidase (Homo sapiens), P10253; 200,000 compounds, 0.005% hits; Potency, µM (series often up to 76.9 µM), usual class: inhibitors; purified human GAA, 4-MU-alpha-glucoside fluorescence
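Enzyme (4 nM final) mixed with compound (up to 77 uM), then 4-MU-alpha-D-pyranoside (400 uM final) added; 20 min at room temperature, pH 5.0. Reaction stopped at pH 10, fluorescence read, AC50 derived by Hill fit.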
aGal spleen mod = qHTS Assay for Inhibitors and Activators of Human alpha-Galactosidase From Spleen Homogenate; Potency, µM (top dose mostly 80 µM), usual class: inhibitors; Alpha-galactosidase A (Homo sapiens), P06280; 240,000 compounds, 0.008% hits; human spleen homogenate, 4MU-alpha-Gal fluorescence, 40 min
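Spleen homogenate 1 ug + cpd (titration) + 4-MU-alpha-D-galactopyranoside 1 mM; 37C 40 min; 50 mM citrate/phosphate pH 5.0, 0.01% Tween-20; stop pH 10; fluorescence 365/440; AC50 via Hill.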
GAA glycogen mod = qHTS Assay for Inhibitors and Activators of Human alpha-Glucosidase Cleavage of Glycogen. Lysosomal alpha-glucosidase (Homo sapiens), P10253. recombinant GAA, glycogen substrate, Amplex Red glucose oxidase fluorescence. Potency, µM (doses to about 76.4 µM), usual class: inhibitors. 300,000 compounds, 0.38% hits. AID 2100, 2009;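 further: the screen sought inhibitors and activators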
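qHTS, 1536-well; enzyme 4 nM final; cpd up to 77 uM; substrate bovine liver glycogen 30 ug; 50 mM citrate/phosphate pH 5.0, 0.01% Tween-20; 37 C, 40 min; Amplex Red detection 45 min RT; Hill fit → AC50.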
GLA inh pH 4.5 = qHTS Assay for Inhibitors of Human alpha-Galactosidase at pH 4.5; Alpha-galactosidase A (Homo sapiens), P06280; purified enzyme, 4-MU-alpha-Gal fluorescence, pH 4.5; activity change, negative = inhibition, % at 105 µM; 230,000 tested, under 10 active; AID 1467, 2008
Target sequence (P06280 whole entry, looked up): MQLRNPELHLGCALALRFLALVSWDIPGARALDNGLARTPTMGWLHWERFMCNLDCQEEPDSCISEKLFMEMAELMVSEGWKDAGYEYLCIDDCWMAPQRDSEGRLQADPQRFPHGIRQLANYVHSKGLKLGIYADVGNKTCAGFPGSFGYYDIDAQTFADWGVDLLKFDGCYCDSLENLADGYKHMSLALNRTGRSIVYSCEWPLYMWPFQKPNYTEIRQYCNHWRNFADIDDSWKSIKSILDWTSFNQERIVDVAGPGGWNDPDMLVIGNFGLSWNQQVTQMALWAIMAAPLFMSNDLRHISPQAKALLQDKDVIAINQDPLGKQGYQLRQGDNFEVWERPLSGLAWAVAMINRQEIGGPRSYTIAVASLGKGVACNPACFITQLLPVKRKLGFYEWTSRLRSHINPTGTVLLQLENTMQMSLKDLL
Hits are given with their value; - = inactive; ? = inconclusive; . = no result shown; [ ] = another dose, or the depositor's remark. Rows were chosen to be rich in hits. Some 0.43% of all compounds tested hit in one or more screens of this group. The call rests on the fitted dose curve; in most records, active means well fitted curve in the direction sought with a large enough effect; inconclusive means small, poorly fitted or top-dose-only effect, or another doubt; inactive means no such curve, though single readings can be large; an effect the other way counts as inactive or inconclusive.

SMILES	GAA spleen mod	N370S GC mod	GAA inhib	aGal spleen mod	GAA glycogen mod	GLA inh pH 4.5
COc1ccc(C(=O)NNC2=CC(=O)CC(C)(C)C2)cc1	-	-	-	-	?	-
COc1ccc(O)c(/C=N/c2sc(C)c(C)c2C#N)c1	-	-	-	-	14µM	-
CCC(C)CC(C)CC(C)C(=O)/C=C(/O)C(C)CC(C)C/C=C/C(C)C(O)C(C)C(O)CC1CCC(C)(C)O1 (stereo unspecified)	-	-	.	-	.	.
O=C([O-])[C@@H]1[O][Sb+]([O][Sb+]2[O][C@H]([C@H](O)CO)[C@H](O)[C@H](C(=O)[O-])[O]2)[O][C@H]([C@H](O)CO)[C@@H]1O	-	-	.	-	.	.
COc1ccccc1CNc1n[nH]c(NCc2ccccc2OC)n1	-	-	-	-	25µM	-
CCOc1ccccc1-c1nnc2n1N=C(c1ccccc1OC)CS2	-	-	.	-	.	.
Cc1cc(C)nc(-n2nc(C)cc2Nc2ccccc2)n1	-	-	-	-	-	-
NC(N)=NCCC[C@H](N)C(=O)N1CCC[C@H]1C(=O)N1CCC[C@H]1C(=O)NCC(=O)N[C@@H](Cc1ccccc1)C(=O)N[C@@H](CO)C(=O)N1CCC[C@H]1C(=O)N[C@@H](Cc1ccccc1)C(=O)O	-	-	.	-	.	.
CC(=O)/C(=N/Nc1cccc(Cl)c1)N1CCOCC1	-	-	-	-	14µM	-
CCOC(=O)c1c(/N=C/c2ccc(OC)cc2O)sc2c1CCN(C)C2	-	-	.	-	-	-
Clc1cccc(-c2nc3ccccn3c2Nc2ccc3c(c2)OCCO3)c1	.	.	.	.	3.98µM	.
COc1cc(-c2nc3ccccn3c2NCC2CCCO2)ccc1O (stereo unspecified)	-	-	-	-	28.2µM	-
O=C(Nc1ccc(Cl)cc1)NC1CCCCC1	-	-	-	-	-	-
Cc1ccc(NC(=O)CCCc2nnc3n(C)c(=O)c4sccc4n23)cc1C	.	.	.	.	-	.
OC(CNc1nc(-c2cccnc2)nc2ccccc12)c1ccccc1 (stereo unspecified)	.	10µM	.	.	.	.
CC1(C)Nc2ccc(O)cc2-c2c1ssc2=S	-	-	-	-	40µM	-
CN(C)c1nc(-c2cccnc2)nc2ccccc12	-	-	.	28.2µM	.	.
COc1ccc(-c2nnc3n2N=C(c2ccc(OC)c(OC)c2)CS3)cc1	-	-	.	-	.	.
CC(=O)OCCBr	-	-	.	-	.	.
O=C(NCc1cccnc1)NC1(C(F)(F)F)Oc2ccccc2O1	-	-	-	?	24.9µM	-
CCOC(=O)Cc1csc(NC(=O)NC2(C(F)(F)F)Oc3ccccc3O2)n1	-	-	-	-	17.6µM	-
Cc1cc(C)cc(N(CC(=O)Nc2cc(C)ccc2C)S(=O)(=O)c2c(C)[nH]c(=O)[nH]c2=O)c1	.	8.9µM	.	.	.	.
Oc1ccc(/C=N/NC(=S)NCc2ccco2)cc1	-	-[12.8 µM]	-	-	28µM	-
Cc1ccc(-c2cnc(NCc3c(F)cccc3Cl)n2C)cc1	.	.	.	.	22.4µM	.
CN1C/C(=C/c2ccc(B(O)O)cc2)C(=O)/C(=C/c2ccc(B(O)O)cc2)C1	-	-	.	-	.	.
O=C(COc1ccccc1[N+](=O)[O-])N/N=C/c1ccc(O)c([N+](=O)[O-])c1	-	-	-	-	-	-
NC(N)=NCCC[C@H](NC(=O)CC1(CC(=O)N2CCN(C3c4ccccc4NC(=O)c4ccccc43)CC2)CCCC1)C(=O)NCCn1c(=O)n(-c2ccccc2)n(-c2ccccc2)c1=O (stereo partly specified)	-	18µM	.	-	.	-
COC(=O)Nc1ccc(S(=O)(=O)Nc2ccc(O)cc2)cc1	-	-	-	-	31.6µM	-
